Several values for one entry are separate records, joined by “and”; a condition that tells them apart may be missing. Equal entries are not always repeated. Hit rate of the full screen: of about 420,000 compounds, about 64,000 (15%) were called active. About 27% were inconclusive and are not listed. A selection follows. Where a call stands in place of a potency, no number is given. Unmarked numbers belong to inactive results. Calls follow the shape of the dose curve; as a rule, active = well fitted inhibition curve with a large enough effect; inconclusive = small, poorly fitted or top-dose-only effect; inactive = flat fitted curve, though single readings scatter.
Potency is read from the fitted curve at half-maximal effect.

A short description of this assay: qHTS for Inhibitors of human tyrosyl-DNA phosphodiesterase 1 (TDP1): qHTS in cells in absence of CPT. Also: nearly all actives have a fitted effect of over 55% in size. Conditions: DT40 Tdp1-/- hTDP1 cells, no CPT, ATP luminescence, 48 h; activity change, negative = growth inhibition: at 46.2 µM (top of the series). In outline: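 A cellular qHTS used chicken DT40 cells lacking endogenous Tdp1 but carrying stably transfected human TDP1. Compounds were applied without camptothecin, and cell growth kinetics were judged by ATP-dependent luminescence after ≥48 hr.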
On to `COc1cc(F)ccc1-c1cc(C(=O)NCC2CCCCC2)[nH]n1`, for which the Potency result was “inactive”.

`Cc1ccccc1NC(=O)C1CCCN(C(=O)NCc2ccccc2)C1` (configuration not stated): the Potency entry is “inactive”. The same measure, in the same setting: the result for `Cn1c(=O)c(=O)n(C)c2cc(NC(=O)c3ccccc3Br)ccc21` reads “inactive”.

For `CC(NC(=O)C(=O)Nc1nccs1)c1ccccc1` (configuration not stated), the Potency entry was “inactive”.

With `Cc1[nH]n(C)c(=O)c1N=Nc1ccc(S(C)(=O)=O)cc1`, the Potency entry is “inactive”. Still for that read-out and setting: the result for `Cc1cc(NC(=O)CSc2nnc(Nc3ccccc3F)s2)no1` reads “inactive”; that for `COc1ccc(-c2cc(C(=O)NCc3ccco3)no2)cc1OC`, “inactive”; that for `c1ccc(C2CNCc3c2ccc2ccccc32)cc1` (configuration not stated), 16.4 µM (active). The same measure, in the same setting: then `O=C(NCCCN1CCCC1=O)c1cccc(S(=O)(=O)NCc2ccccc2)c1`, with “inactive”; and `COc1cccc(CNC(=O)c2nnn(CC(=O)Nc3cc(C)ccc3C)c2N)c1`, with “inactive”. Still for that read-out and setting: then `COc1ccc(-c2n[nH]c3c2CN(C(=O)c2ccc(F)cc2)CC3)cc1`, with “inactive”. Turning to `NS(=O)(=O)c1cc2c(cc1Cl)NC(C(Cl)Cl)NS2(=O)=O` (configuration not stated), the Potency result is “inactive”.

For the molecule `O=C1CC(c2c(F)cccc2Cl)C(n2cncn2)C(O)=C1C1NCCc2ccccc21` (configuration not stated), the Potency entry is “inactive”. As to `CC(C)(C)c1ccc(SCCc2ccncc2)cc1`, the Potency is 16.4 µM (active). On the same count and under the same terms, the result for `O=C1C2N=NN(CC(=O)N3N=C(c4cccc5ccccc45)CC3c3ccccc3)C2C(=O)N1c1ccccc1` (configuration not stated) reads 29.1 µM (active).

As to `O=C(NCc1ccc2c(c1)OCO2)c1ccc2c(c1)C(=O)N(CC1CCCO1)C2=O` (configuration not stated), the Potency entry is “inactive”.

Turning to `CCOc1ccc(NC(=O)CC(Cc2ccc(Cl)cc2)C(=O)O)cc1` (configuration not stated), the Potency result was “inactive”. As to `CC(C)CCNC(=O)c1cccnc1Sc1ccccc1`, the Potency entry is “inactive”. For `CC(Oc1ccccc1[N+](=O)[O-])C(=O)N/N=C/c1ccoc1` (configuration not stated), the Potency entry is “inactive”. On the same count and under the same terms, the result for `COc1ccc(C(C)NC(=S)NC2CCCCC2)cc1OC` (configuration not stated) reads “inactive”; that for `Cc1ccc(C)c(OCCC(=O)OCC(=O)c2ccc3c(c2)NC(=O)CO3)c1`, “inactive”. Same read-out and setting: then `COc1ccccc1NS(=O)(=O)c1ccc(C(=O)N2CCN(c3ccccc3O)CC2)cc1`, with 16.4 µM (active); and `CCCOc1ccc(Cn2c(O)cc(=O)[nH]c2=O)cc1`, with “inactive”; and `Cc1noc(C)c1CCC(=O)O`, with “inactive”. For the molecule `C=C(C)Cn1c(N2CCCC2)nc2c1c(=O)[nH]c(=O)n2C`, the Potency result was “inactive”. The same measure, in the same setting: then `COc1ccc(-c2cc(C(=O)Nc3sc4c(c3C(N)=O)CCCC4)no2)cc1`, with “inactive”; and `CCN1CCN(C(=O)N[C@@H](C(=O)N[C@@H]2C(=O)N3C(C(=O)O)=C(CSc4nnnn4C)CS[C@H]23)c2ccc(O)cc2)C(=O)C1=O`, with “inactive”. Still for that read-out and setting: the result for `Cc1ccc(C)c(N2CCN(C(c3ccccc3)c3nnc(-c4ccccc4)o3)CC2)c1` (configuration not stated) reads 23.1 µM (active). Still for that read-out and setting: the result for `O=C(/C=C/[C@H]1O[C@@H](n2cnc3c(NC(=O)c4ccccc4)ncnc32)[C@H](O)[C@@H]1O)NCc1ccccc1` reads “inactive”; that for `CN(c1ccc(C(=O)NCc2ccccn2)cc1)S(C)(=O)=O`, “inactive”; that for `CCc1cccc(C)c1NS(=O)(=O)c1c(C)nc2sccn2c1=O`, “inactive”. Regarding `COc1ccc(S(=O)(=O)N2CCOCC2)c(C)c1C`, the Potency entry was “inactive”.

For the molecule `Cc1ccc2nc(Nc3ccccc3)cc(C)c2c1`, the Potency is 10.3 µM (active). For `COc1ccc(C(C#N)Nc2ccccc2C)cc1` (configuration not stated), the Potency result is “inactive”.

Take `CN(C)S(=O)(=O)c1cccc(-c2nn(-c3ccccc3)cc2/C=C2\SC(=S)N(CC(=O)O)C2=O)c1`: the Potency entry was “inactive”. With `CCc1nc(C)ccc1OCC(=O)N(CC)CC`, the Potency result was “inactive”. The same measure, in the same setting: then `CCCCNC(=O)CCn1c(=S)[nH]c2cc3c(cc2c1=O)OCO3`, with “inactive”. The same measure, in the same setting: then `Cc1nnc(SCC(=O)NC2CCCC2)s1`, with “inactive”; and `CCNC(=O)CC1C(=O)N(c2ccc(F)cc2)C(=O)N1Cc1cccs1` (configuration not stated), with “inactive”. Same read-out and setting: then `CCCCCCN1CCN(C2CN(Cc3cn(CCCCCC)nn3)S(=O)(=O)C2)CC1` (configuration not stated), with 20.6 µM (active); and `CCOc1ccc(N2CC(C(=O)NCCN3C(=O)S/C(=C\c4cccnc4)C3=O)CC2=O)cc1` (configuration not stated), with “inactive”. `CCOCCc1c(O)nc(SCC(=O)NCc2ccco2)[nH]c1=O`: the Potency result is “inactive”. On the same count and under the same terms, then `Cc1ccc([N+](=O)[O-])cc1S(=O)(=O)N1CCCN(C)CC1`, with “inactive”.

For `COc1ccc(Nc2ncc3c(n2)CCN(C(=O)OC(C)(C)C)C3)cc1`, the Potency was 20.6 µM (active). The same measure, in the same setting: the result for `N/C(=N\OC(=O)CCC1CCCCC1)c1ccccn1` reads “inactive”; that for `Cc1ccc(C(=O)Oc2ccc(C(=S)N3CCOCC3)cc2)cc1`, “inactive”. Same read-out and setting: then `CN(CC(=O)O)C(=O)c1ccccc1`, with “inactive”; and `CCCc1cc(C(=O)Nc2ccc(Cl)cn2)cs1`, with “inactive”; and `CC1(C(=O)O)CCC(C(=O)Nc2ccc(Cl)c(Cl)c2)C1(C)C` (configuration not stated), with “inactive”. The same measure, in the same setting: the result for `O=C(CN1CCOC1=O)N1CCCC(Nc2ccc(F)c(F)c2)C1` (configuration not stated) reads “inactive”; that for `O=C(C1CCCN(S(=O)(=O)c2ccccc2)C1)N1CCN(c2ccc(F)cc2)CC1` (configuration not stated), 11.6 µM (active); that for `CC(Sc1nnc(Cc2ccc([N+](=O)[O-])cc2)o1)C(N)=O` (configuration not stated), “inactive”.

As for `NS(=O)(=O)c1ccc2nc(NC(=O)CS(=O)(=O)c3ccc(F)cc3)sc2c1`, the Potency entry is “inactive”.

On to `O=C(COC(=O)c1ccc(O)cc1)Nc1nccs1`, for which the Potency result is “inactive”. The same measure, in the same setting: then `COc1ccccc1N1CC(C(=O)Nc2ccc(S(=O)(=O)N3CCOCC3)cc2)CC1=O` (configuration not stated), with “inactive”; and `CCCCNC(=O)C1CCC(CNS(=O)(=O)c2ccc(NC(C)=O)cc2)CC1` (configuration not stated), with “inactive”; and `Cc1ccc(NC(=O)CSc2nnc(COc3ccccc3C)o2)cc1`, with “inactive”. With `Cc1ccccc1OCC(=O)N(Cc1cccc(F)c1)C1CCS(=O)(=O)C1` (configuration not stated), the Potency result is “inactive”.

On to `Cc1ccc2nc(NC(=O)c3nc(SCc4ccccc4F)ncc3Cl)sc2c1`, for which the Potency result was “inactive”. Same read-out and setting: the result for `CCCCN(CC)CCCNC(=O)c1ccc(CSc2nc3ccncc3[nH]2)cc1` reads “inactive”.

For the molecule `Cc1ccc(S(=O)(=O)NC(C(=O)N2CCOCCOCCOCCOCC2)c2ccccc2)cc1` (configuration not stated), the Potency result is “inactive”.

As for `O=C(COc1ccc(/C=N/NC(=O)c2ccc(O)cc2)cc1)Nc1ccc([N+](=O)[O-])cc1`, the Potency entry is “inactive”. Regarding `CCN1C[C@@H]2[C@@H]3C(=O)N(Cc4ccccc4)C(=O)[C@@H]3[C@](C)(C1=O)N2C(=O)c1ccc(C(C)(C)C)cc1`, the Potency entry is “inactive”. On to `NS(=O)(=O)c1cccc(NC(=O)COC(=O)c2cc([N+](=O)[O-])ccc2N2CCCC2)c1`, for which the Potency entry is “inactive”. Same read-out and setting: then `Cc1ccc(C(=O)O)cc1S(=O)(=O)NCC1CCCO1` (configuration not stated), with “inactive”.

Consider `CN=C(NC#N)NCCSCc1nc[nH]c1C`, for which the Potency result is “inactive”. For the molecule `CCCS(=O)(=O)NCc1c(C)ncc2c1CCN(C(=O)c1ccc(F)c(F)c1)C2`, the Potency entry was “inactive”. The same measure, in the same setting: the result for `CSc1ncccc1C(=O)NCC(c1ccco1)N1CCCCC1` (configuration not stated) reads “inactive”; that for `CC1CCN(C(=O)CSc2nnc(-c3ccco3)n2N)CC1`, “inactive”; that for `O=C(NCc1ccncc1)C1CCN(C(=O)c2cccc(Cl)c2)CC1`, “inactive”. On the same count and under the same terms, the result for `Cc1ccc(NC(=O)c2ccco2)cc1` reads “inactive”; that for `Cc1cccc(NC(=O)Cc2ccc(Br)cc2)n1`, “inactive”; that for `NC(c1csc(NC(=O)Nc2cccc(C(F)(F)F)c2)n1)C1CCCCC1` (configuration not stated), 20.6 µM (active).

Regarding `CSc1nc(N(C)NC(=O)c2cccc(C)c2)c2ccccc2n1`, the Potency was 0.0146 µM (active). The same measure, in the same setting: the result for `Brc1ccc(CN2CC[C@H]3C=CCc4cccc(c43)C2)cc1` reads 15.8 µM (active) and 20.6 µM (active); that for `O=C1CCC[C@@H]2C[C@@]3(C[C@@H]4CCN1[C@H]24)Nc1ccccc1NC3=NCc1ccccc1`, “inactive”; that for `CCOC(=O)c1sc2nc(C)[nH]c(=O)c2c1C`, “inactive”. The same measure, in the same setting: then `COc1ccc(/C(N)=N/OC(=O)Cc2ccccc2)cc1`, with “inactive”; and `CCC(=O)Nc1ccccc1N1CCN(S(C)(=O)=O)CC1`, with “inactive”. Regarding `Cc1nnc(NC2=NCCCCC2)o1`, the Potency result was “inactive”. `COC(C)C(C(=O)OCC1=CCN2CC[C@H](O)[C@@H]12)C(C)C` (some centres not stated): the activity change, negative = growth inhibition is -18.8% [at 9.04 µM]. On to `CCOC(=O)C(C)n1cnc2c(nnn2-c2cccc(OC)c2)c1=O` (configuration not stated), for which the Potency entry is “inactive”. On the same count and under the same terms, then `Cc1cc2ncn(CCCCOc3ccccc3)c2cc1C`, with 14.6 µM (active); and `COc1ccc(-c2c(C)c3ccc(O)c(CN4CCN(C)CC4)c3oc2=O)cc1OC`, with “inactive”. Still for that read-out and setting: then `Brc1ccc(-c2csc(N/N=C/c3ccc4c(c3)OCO4)n2)cc1`, with 8.2 µM (active); and `CCC(=O)c1cc2c(cc1NC(=O)c1cccs1)OCCO2`, with “inactive”. On the same count and under the same terms, the result for `COc1ccc2oc(=O)c(C(=O)O)cc2c1` reads “inactive”. Take `O=c1c([N+](=O)[O-])cccn1Cc1ccc(F)cc1Cl`: the Potency was 20.6 µM (active). Turning to `CC1CCCCN1CC(=O)N1CCCc2c1c(=O)oc1ccc(OCc3ccccc3)cc21` (configuration not stated), the Potency was 4.61 µM (active).

As for `COc1ccc(O)c(C(=O)c2cnc3onc(C(C)C)c3c2)c1`, the Potency entry was “inactive”. Still for that read-out and setting: the result for `O=C1NC2(CCCCC2)N=C1c1ccccc1` reads “inactive”. Same read-out and setting: the result for `CC(C)(C)C(=O)NC1CC2CCCC(C1)N2C(=O)Nc1ccccc1F` (configuration not stated) reads “inactive”. Same read-out and setting: the result for `Cc1c(NC(=O)Nc2ccccc2Cl)sc(=S)n1C` reads “inactive”; that for `O=C(NC1CCCC1)C(c1ccco1)N(C(=O)c1csnn1)c1ccccc1` (configuration not stated), “inactive”; that for `COc1ccc(Nc2ncc(C(=O)N3CCN(c4ccccc4OC)CC3)c3ccccc23)cc1`, 25.9 µM (active) and 5.8 µM (active). Consider `Cc1cccc(C)c1NC(=O)CNC(=O)c1ccc(N2CCOCC2)c([N+](=O)[O-])c1`, for which the Potency entry was “inactive”.

For `COc1ccccc1/C=N\Nc1cc(C)nc(-n2nc(C)cc2C)n1`, the Potency is 5.17 µM (active). For the molecule `Cc1ccccc1CN1C[C@@H]2C[C@@H](c3ccc4nsnc4c3)N3CCC[C@@]23C1=O`, the Potency was 20.6 µM (active).

For `COc1ccc(OC)c(Cc2cnc3nc(N)nc(N)c3c2C)c1`, the Potency was 0.164 µM (active). Still for that read-out and setting: then `COc1cc(C2NC(=O)NC(c3ccccc3)=C2C(C)=O)c(Br)cc1OCC(N)=O` (configuration not stated), with “inactive”; and `C=CCn1c(=O)n(C)c2c(=O)n(C)c(=O)n(C)c21`, with “inactive”.

With `COc1cccc(NC(=O)COC(=O)CCOc2ccccc2OC)c1`, the Potency result is “inactive”.

The values above are taken from PubChem BioAssay AID686978 (National Center for Advancing Translational Sciences (NCATS), 2013).
